Drawing on PubChem BioAssay (EPA / NIEHS), this text covers outcome and AC50 for 31 compounds.

Structures are written as SMILES. Results filed as inconclusive are left out. Active and inactive are the calls of the source. Rule for the calls, unless noted: active = hit-call score of the fitted dose curve at least 0.9, where 1 is the maximum; inconclusive = response in the unintended direction; inactive = score below 0.9.

Assay [1] in a line: TOX21_p53_BLA_p2_viability: Viability Assessment in the Tox21 HCT-116 p53 Agonism Beta-lactamase Assay, Phase 2 (AID 2283591).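 Note: actives lower the ATP signal meaning cytotoxicity.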 An outline of the steps:
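Cytotoxicity readout: CellTiter-Glo ATP luminescence, 30 min at room temperature, after the beta-lactamase read. Cells were HCT116 exposed 16 h at 37C to compounds pin-transferred at 217-fold dilution from DMSO stocks.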

The target of assay [2] is Cellular tumor antigen p53 (Homo sapiens) (UniProt P04637). The assay is described as follows: TOX21_p53_BLA_p2_ratio: Tox21 HCT-116 p53 Agonism Beta-lactamase Assay, Ratio, Phase 2 (AID 2283592). A digest of the protocol: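 Cleaved-to-uncleaved substrate ratio (460 vs 530 nm) measured in HCT116 cells with an inducible beta-lactamase reporter linked to p53 activity. Compounds incubated 16 h at 37C before 2 h room-temperature CCF4-AM loading.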
Cellular tumor antigen p53 (Homo sapiens), sequence (P04637 whole entry, looked up): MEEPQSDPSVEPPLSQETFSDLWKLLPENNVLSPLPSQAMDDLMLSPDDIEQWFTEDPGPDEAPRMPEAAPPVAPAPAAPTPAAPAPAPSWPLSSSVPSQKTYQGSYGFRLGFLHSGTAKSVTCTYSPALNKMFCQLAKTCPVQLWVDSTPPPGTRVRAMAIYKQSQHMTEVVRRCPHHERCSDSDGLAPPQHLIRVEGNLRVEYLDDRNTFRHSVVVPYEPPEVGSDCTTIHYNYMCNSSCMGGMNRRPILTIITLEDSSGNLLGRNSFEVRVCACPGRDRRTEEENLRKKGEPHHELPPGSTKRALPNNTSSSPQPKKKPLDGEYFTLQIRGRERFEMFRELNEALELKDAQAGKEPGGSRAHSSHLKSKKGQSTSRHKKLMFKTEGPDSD

For assay [3] the target is unchanged. The assay is described as follows: TOX21_p53_BLA_p3_ratio: Tox21 HCT-116 p53 Agonism Beta-lactamase Assay, Ratio, Phase 3 (AID 2283596). A digest of the protocol:
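Cells were seeded at 4000/well, rested 5 h at 37C, then dosed with DMSO compound solutions (217-fold dilution) for 16 h. CCF4-AM substrate was loaded for 2 h at room temperature, and the 460/530 nm emission ratio was fitted for gain of signal versus DMSO.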

The target is the same in assay [4]. The experiment in a line: TOX21_p53_BLA_p5_ratio: Tox21 HCT-116 p53 Agonism Beta-lactamase Assay, Ratio, Phase 5 (AID 2283599). A digest of the protocol:
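Beta-lactamase reporter ratio (blue 460 nm over green 530 nm, 405 nm excitation) after 2 h CCF4-AM loading, in HCT-116 cells exposed 16 h at 37 C to compounds pinned at 217-fold dilution. Increases relative to DMSO baseline scored.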

Assay [5] in a line: TOX21_p53_BLA_p5_viability: Viability Assessment in the Tox21 HCT-116 p53 Agonism Beta-lactamase Assay, Phase 5 (AID 2283600). A digest of the protocol: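 Viability is taken from cellular ATP content, measured by luciferase luminescence in the same wells after the beta-lactamase ratio read. Cells are seeded at 4000 per well and exposed to DMSO-dissolved compounds, diluted 217-fold, for 16 h.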

The target in assay [6] is Cellular tumor antigen p53 (Homo sapiens) (UniProt P04637). The assay is described as follows: TOX21_p53_BLA_p4_ratio: Tox21 HCT-116 p53 Agonism Beta-lactamase Assay, Ratio, Phase 4 (AID 2283601). An outline of the steps:
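Signal is the blue/green (460nm/530nm) ratio of cleaved versus uncleaved CCF4-AM substrate, read after 2 h substrate loading. Cells were HCT116 carrying the p53-responsive beta-lactamase reporter, dosed 16 h at 37C, 5% CO2; CellTiter-Glo measured in parallel.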

Assay [7] is described as follows: TOX21_p53_BLA_p4_viability: Viability Assessment in the Tox21 HCT-116 p53 Agonism Beta-lactamase Assay, Phase 4 (AID 2283597).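 Note: hits lower the luminescence signal meaning cytotoxicity.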 An outline of the steps:
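Viability is taken as cellular ATP: after 16 h compound exposure of HCT116 cells and a 2 h room-temperature CCF4-AM substrate step, CellTiter-Glo reagent is added and luminescence is measured 30 min later.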

A further assay addresses PGR (gene 5241) (UniProt P06401). The assay is described as follows: TOX21_PR_BLA_Followup_Antagonist_ratio: Tox21 HEK293 Progesterone Receptor (PR) Antagonism Beta-lactamase Follow-Up Assay, Ratio (AID 2283934). An outline of the steps:
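Read-out: blue/green beta-lactamase FRET ratio (cleaved ch2 over uncleaved ch1), fitted relative to DMSO baseline. Cells: PR-UAS-bla HEK293T, GAL4-UAS reporter, stimulated with 1 nM R5020 final; 16 hr compound exposure, 37C.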

Assay [8] is described as follows: TOX21_PR_BLA_Followup_Antagonist_viability: Viability Assessment in the Tox21 HEK293 Progesterone Receptor (PR) Antagonism Beta-lactamase Follow-Up Assay (AID 2283936).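 Note: cells exposed to compound with R5020 agonist for 16 h; hits lower the luminescence signal meaning cytotoxicity.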 An outline of the steps:
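PR-UAS-bla HEK293T cells in medium with 2% charcoal-stripped FBS were treated with compounds plus R5020 for 16 hr at 37C. After the beta-lactamase read, CellTiter-Glo was added to the same wells and luminescence read after 30 min at room temperature.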

A short description of assay [9]: TOX21_PR_LUC_Followup_Antagonist_viability: Viability Assessment in the Tox21 HEK293 Progesterone Receptor (PR) Antagonism Luciferase Follow-Up Assay (AID 2283940). An outline of the steps:
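Read-out: CellTiter-Glo ATP luminescence, loss of signal taken as reduced viability. Cells: HEK293-PR-A-luc, 3,000/well, 5 h settling, then 16 h compound exposure at 37C, 0% CO2.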

Assay [10] is described as follows: TOX21_PR_LUC_Followup_Agonist_viability: Viability Assessment in the Tox21 HEK293 Progesterone Receptor (PR) Agonism Luciferase Follow-Up Assay (AID 2283941).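 Note: loss of signal means cytotoxicity so actives lower viability.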 An outline of the steps: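 Cytotoxicity counter-screen: ATP content by CellTiter-Glo luminescence, loss of signal = reduced viability. HEK293-PR-A-luc, 3,000 cells/well, compound exposure 16 h, 37C.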
Assay [11] has as its target Thyroid hormone receptor alpha (Rattus norvegicus) + Thyroid hormone receptor beta (Rattus norvegicus) (UniProt P18113+P63059). The experiment in a line: TOX21_TR_LUC_GH3_Antagonist_Followup: Tox21 GH3 Thyroid Hormone Receptor Antagonism Luciferase Follow-Up Assay (AID 2283942). A digest of the protocol: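 Loss of T3-driven (1.0 nM final) reporter activity in GH3 cells was read by ONE-Glo luminescence after 24 h incubation at 37C; 15-point compound series spanned 92 uM to 5nM final, 1,500 cells/well.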

For a further assay, the target named is THRB (gene 7068) (UniProt P10828). The assay is described as follows: TOX21_TRB_COA_Antagonist_Followup_ratio: Tox21 Thyroid Hormone Receptor beta Antagonism through Coactivator Recruitment Follow-Up Assay, Ratio (AID 2283967). An outline of the steps:
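Coactivator recruitment to the GST-tagged TRb ligand-binding domain (5.0 nM) was read as the 520/495 nm TR-FRET ratio, using 200 nM fluorescein SRC-2 peptide and 2 nM terbium anti-GST. Scaled between DMSO and T3 wells; loss of signal fitted.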

Assay [12] in a line: TOX21_p53_BLA_p3_viability: Viability Assessment in the Tox21 HCT-116 p53 Agonism Beta-lactamase Assay, Phase 3 (AID 2283593).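 Note: cells exposed to compound for 16 h before reading.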 An outline of the steps: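 Cellular ATP was quantified by CellTiter-Glo luminescence, read after 30 min at room temperature. Beforehand, HCT116 cells (4000/well) received compound 5 h post-seeding, 217-fold diluted from DMSO, then incubated 16 h at 37C.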

Assay [13] can be described thus: CCTE_Harrill_HTTr_Apoptosis_MCF7: CCTE's 6-hour Apoptosis Assessment for the High-Throughput Transcriptomics (HTTr) Platform, in MCF-7 cells cultured in DMEM + 10% fetal bovine serum, Harrill Lab (AID 2284011; active = hit-call score of the fitted dose curve at least 0.9, where 1 is the maximum; inactive = score below 0.9). A digest of the protocol: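 Cells are dosed with test chemicals at eight concentrations and imaged 6 hours later for caspase-3/7 activity using a green fluorogenic detection reagent. Activity is fitted in both directions against DMSO controls.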

The nature of assay [14]: CCTE_Harrill_HTTr_CellCount_MCF7: CCTE's Cell Proliferation Assessment for the High-Throughput Transcriptomics (HTTr) Platform, Harrill Lab (AID 2284012).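 Note: count of Hoechst-stained nuclei per well by high-content imaging in MCF-7 cells; cells exposed to compound for six hours; intended direction is loss of nuclei count meaning fewer cells.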 A digest of the protocol: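 Readout: Hoechst nuclear count by high-content imaging. MCF-7, 8-point dilution series, 6 h exposure. Bidirectional fit vs DMSO baseline.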

THRB (gene 7068), sequence (P10828 whole entry, looked up, the tested form may be a part): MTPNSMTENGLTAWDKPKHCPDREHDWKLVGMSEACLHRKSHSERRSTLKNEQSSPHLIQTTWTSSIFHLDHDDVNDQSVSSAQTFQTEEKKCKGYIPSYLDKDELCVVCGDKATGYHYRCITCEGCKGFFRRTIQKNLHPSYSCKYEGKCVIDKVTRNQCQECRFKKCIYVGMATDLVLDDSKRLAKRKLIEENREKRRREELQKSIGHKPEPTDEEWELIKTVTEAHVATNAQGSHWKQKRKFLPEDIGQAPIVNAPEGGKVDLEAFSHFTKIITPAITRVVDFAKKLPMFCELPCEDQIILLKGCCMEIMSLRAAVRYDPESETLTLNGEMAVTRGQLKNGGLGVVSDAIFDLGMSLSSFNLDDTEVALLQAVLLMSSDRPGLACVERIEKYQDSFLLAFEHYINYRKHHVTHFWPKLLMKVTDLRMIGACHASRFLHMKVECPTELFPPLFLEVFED
PGR (gene 5241), sequence (P06401 whole entry, looked up, the tested form may be a part): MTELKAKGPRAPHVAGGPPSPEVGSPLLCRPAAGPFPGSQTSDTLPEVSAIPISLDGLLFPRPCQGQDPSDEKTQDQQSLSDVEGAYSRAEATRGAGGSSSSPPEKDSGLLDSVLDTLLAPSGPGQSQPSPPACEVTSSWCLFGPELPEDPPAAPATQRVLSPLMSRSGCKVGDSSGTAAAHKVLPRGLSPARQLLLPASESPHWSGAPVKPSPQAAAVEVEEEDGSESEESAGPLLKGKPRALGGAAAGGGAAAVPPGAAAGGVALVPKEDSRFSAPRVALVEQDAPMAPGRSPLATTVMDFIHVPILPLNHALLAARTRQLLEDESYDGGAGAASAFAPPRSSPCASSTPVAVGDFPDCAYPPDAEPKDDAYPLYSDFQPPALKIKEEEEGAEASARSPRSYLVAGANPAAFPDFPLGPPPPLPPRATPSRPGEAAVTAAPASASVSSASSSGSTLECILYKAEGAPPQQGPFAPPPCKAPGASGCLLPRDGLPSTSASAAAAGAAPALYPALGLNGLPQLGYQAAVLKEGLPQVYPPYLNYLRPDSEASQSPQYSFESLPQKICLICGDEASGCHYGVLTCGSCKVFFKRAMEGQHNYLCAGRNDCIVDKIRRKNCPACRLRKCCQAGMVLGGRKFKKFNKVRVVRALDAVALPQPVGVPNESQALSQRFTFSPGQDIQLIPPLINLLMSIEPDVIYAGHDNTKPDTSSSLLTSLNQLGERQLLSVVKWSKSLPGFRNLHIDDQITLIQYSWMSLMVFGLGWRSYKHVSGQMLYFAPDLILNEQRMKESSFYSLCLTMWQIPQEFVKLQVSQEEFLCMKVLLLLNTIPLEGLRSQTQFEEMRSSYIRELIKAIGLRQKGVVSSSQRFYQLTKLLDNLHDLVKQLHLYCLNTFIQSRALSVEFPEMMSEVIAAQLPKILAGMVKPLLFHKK

As to `CNP(=O)(OC)Oc1ccc(C(C)(C)C)cc1Cl` (stereo unspecified), the call in assay [1], in assay [2], in assay [3], in [4], in [5] and in [6] was inactive.
As for `Cc1coc2c1CCC(C)C2` (stereo unspecified), the compound was called inactive in assay [1], in assay [2], in assay [7], in assay [4] and in assay [5].
As to `C[C@]12C=CC(=O)C=C1CC[C@@H]1[C@@H]2CC[C@]2(C)OC(=O)CC[C@@H]12`, the call in [1], in assay [2], in [3], in assay [4], in [5] and in [6] was inactive.
Consider `COc1cc(CCN)cc(OC)c1OC`, for which the compound was classed as inactive in assay [1], in assay [2], in assay [7], in [4] and in [5].
As for `COP(=S)(OC)Oc1ccc([N+](=O)[O-])cc1Cl`, the compound was called inactive in [1], in [2], in [3], in [7], in [5] and in assay [6].
As for `CC[C@H]1C[C@H]2[C@@H]3CCC4=CC(=O)CC[C@@H]4[C@H]3CC[C@]2(C)[C@H]1O`, the compound was called inactive in assay [1], in assay [2], in [3], in assay [7], in assay [5] and in assay [6]. The result (with PGR (gene 5241); in assay [8]; in assay [9]; in [10]; in [11]; in the assay with THRB (gene 7068)) was inactive.
For the compound `NCCOS(=O)(=O)O`, the compound was classed as inactive in [1], in assay [2], in assay [3], in [4], in [5] and in [6].
As to `COCCC#N`, the outcome in assay [1], in assay [2], in assay [3], in assay [7], in assay [5] and in assay [6] was inactive.
Consider `Clc1ccc2c(c1)C(c1ccccc1)=NCc1nncn1-2`, for which the result in [1], in assay [2], in assay [3], in assay [5] and in [6] was inactive.
With `c1ccc(C2(N3CCCC3)CCCCC2)cc1`, the call in [1], in assay [7], in [4] and in assay [5] was inactive. The AC50 in assay [12] was 33.1 µM (active); in [3], 43.9 µM (active).
For the compound `COC(=O)[C@@H]1[C@H]2CC[C@@H](C[C@H]1OC(=O)c1ccccc1)N2C`, the outcome in assay [1], in assay [2] and in assay [4] was inactive.
For `O=C(O)c1ccccc1C(=O)Nc1cccc2ccccc12`, the result in assay [1], in assay [2], in [7], in assay [4], in assay [5] and in [13] was inactive. In addition, in assay [14], the compound was classed as inactive. The AC50 in assay [6] is 70.1 µM (active).
For `CNC(=O)Oc1cc(C)cc(C(C)C)c1`, the outcome in [1], in assay [2], in [7], in assay [4], in [5] and in [6] was inactive.
Consider `Cn1c(N)nc2c3cccnc3ccc21`, for which the compound was classed as inactive in assay [1], in assay [2], in [7], in assay [4] and in assay [6].
As to `CCCCNCC(O)c1ccc(O)cc1` (stereo unspecified), the compound was called inactive in assay [1], in assay [2], in assay [4], in assay [5] and in [6].
For `CCN1C[C@]2(COC)[C@H](O)C[C@H](OC)[C@@]34[C@@H]5C[C@@]6(O)[C@H](OC(=O)c7ccccc7)[C@@H]5[C@@](OC(C)=O)([C@@H]([C@H](OC)[C@H]23)[C@@H]14)[C@@H](O)[C@@H]6OC`, the compound was classed as inactive in assay [1], in [2], in [7], in [4], in [5] and in [6].
Consider `O=C1CCCCC1Cl` (stereo unspecified), for which the result in [1], in assay [12], in assay [3] and in [7] was inactive.
In the case of `COC1CC(=C(c2cccs2)c2cccs2)C[N+](C)(C)C1` (stereo unspecified), the outcome in assay [1], in assay [2], in assay [4] and in assay [5] was inactive.
Regarding `COP(=O)(OC)OC(=CCl)c1cc(Cl)c(Cl)cc1Cl`, the result in assay [1], in [2], in [7], in assay [4] and in [6] was inactive.
With `CC(=O)C(C)(C)C`, the result in assay [1], in assay [2], in [4], in [5] and in assay [6] was inactive.
For the compound `CC(Cl)(Cl)[N+](=O)[O-]`, the result in assay [1], in assay [2], in assay [7], in assay [4] and in assay [6] was inactive.
Consider `ClCc1ccccc1`, for which the compound was classed as inactive in assay [1], in assay [12], in assay [3], in [7], in assay [4] and in assay [5].
On to `CNC(=O)NC(O)C(Cl)(Cl)Cl` (stereo unspecified), for which the compound was classed as inactive in assay [1], in assay [2], in assay [7], in assay [5] and in assay [6].
Consider `NP(N)(=O)NC(=O)c1ccc(F)cc1`, for which the compound was called inactive in assay [1], in assay [2], in assay [7], in [4], in assay [5] and in assay [6].
On to `CON(C)C(=O)Nc1ccc(Br)cc1`, for which the call in assay [1], in assay [2] and in assay [6] was inactive.
In the case of `ClCC1CO1` (stereo unspecified), the compound was called inactive in assay [1], in assay [2], in assay [7], in [4], in assay [5] and in assay [6].
As for `C[C@H]1CC[C@]2(NC1)O[C@H]1C[C@H]3[C@@H]4CC[C@H]5C[C@@H](O)CC[C@]5(C)[C@H]4CC[C@]3(C)[C@H]1[C@@H]2C`, the call in assay [1], in assay [12], in assay [3], in [7], in assay [4] and in [5] was inactive.
Take `O=[N+]([O-])CCO`: the compound was called inactive in assay [1], in assay [2], in assay [7], in [5] and in assay [6].
`c1ccc2c(c1)CCNC2`: the outcome in [1], in assay [2], in assay [7], in assay [5] and in assay [6] was inactive.
`CCC(=O)O[C@](Cc1ccccc1)(c1ccccc1)[C@H](C)CN(C)C`: the compound was called inactive in [1], in [2], in assay [7], in assay [4] and in [6].
In the case of `CCOS(C)(=O)=O`, the result in [1], in assay [12], in [3], in [7] and in [4] was inactive.

By AC50 is commonly meant the concentration giving half of the maximal activity seen.
